{
  "source": "PubChem BioAssay (EPA / NIEHS)",
  "note": "Active and inactive are the calls of the source. Rule for the calls: active = hit-call score of the fitted dose curve at least 0.9, where 1 is the maximum; inactive = score below 0.9.",
  "data": [
    {"read-out": "Phosphatase and tensin (PTEN), PTEN (gene 5728)", "assay": "LTEA_HepaRG_PTEN: Life Technologies and Expression Analysis (LTEA) Assay for Phosphatase and tensin (PTEN) using HepaRG (AID 2283523)", "details": "mRNA level, 48 h; actives raise or lower the signal", "procedure": "LTEA_HepaRG is a cell based, multiplexed-readout assay that uses HepaRG, a human liver cell line, with measurements taken at 48 hours after chemical dosing on a 96-well plate.LTEA_HepaRG_PTEN is one of 102 assay component(s) measured in the LTEA HepaRG cell culture assay. It is a marker of Cell proliferation, survival, death.Data from the assay component LTEA_HepaRG_PTEN was analyzed into 1 endpoint. This assay endpoint, LTEA_HepaRG_PTEN, was analyzed with bidirectional fitting relative to DMSO as the negative control and baseline of activity. Using a type of inducible reporter, measures of mRNA induction for gain or loss-of-signal activity can be used to understand regulation of transcription factor activity. To generalize the intended target to other relatable targets, this assay endpoint is annotated to the phosphatase intended target family, where the subfamily is dual-specific phosphatase.\nA total of 1060 chemcials from the ToxCast library were tested in eight-point concentration-response experiments. Cell culture and cytotoxicity assays were conducted at Thermo Fisher Scientific's Custom Services facility (Madison, WI). A single lot of human HepaRG cells (Thermo Fisher Scientific, Frederick, MD) was used for the cell culture experiments. 96-well format collagen type I coated plates of human HepaRG cells were prepared using established methods. Briefly, cryopreserved HepaRG cells were thawed, plated at a density of approximately 100,000 cells/well in HepaRG Thaw, Plate, and General Purpose media (HPRG770, Thermo Fisher Scientific), and incubated for 48 hours. 0.5% DMSO was selected as vehicle control to balance the requisite need of DMSO in HepaRG cultures to maintain differentiation (for example, baseline metabolism, proportions of hepatocytes vs. cholangiocytes), while enabling further hepatic receptor pathway activation (for example, PXR and CAR) in response to chemical exposure. 48 hours after plating, the culture medium was replaced with HepaRG Serum-Free Incudtion Media. Cells were exposed to each test chemical in duplicate and maintained in CO2 incubators for another 48 hours. Chemical plates were thawed to room temperature and 200x concentrations of treatment groups were prepared. 8-point conentration-reponse curves were made with the highest exposure at 100 uM, followed by half-log dilutions, all in 0.5% DMSO. Each test plate contained variouse controls, induction positive controls (1mM phenobarbital), cytotoxicity positive controls ([…] aflatoxin B1), vehicle controls (0.5% DMSO), and total lysis controls (0.5% DMSO). Cell morphology images were taken using an Essen IncuCyte FLR automated microscope, with six 96-well plates imaged in about 24 minutes. Images were captured and exported and JPEG files. Spent culture media was transfered to black-well plates for the LDH assay, and remaining media was sorted at -80 C for later use. Cells were treated with RLT buffer and frozen until shipped for gene expression analysis. Total RNA was isolated from the cell suspension in 75 uL of Buffer RLT (Qiagen, Germantown, MD 20874) by Quintiles/Expression Analysis (Durham, NC) using a custom isolation procedure. Total RNA from each plate well was transferred to a preamplification plate. Fluidigm's 96.96 Dynamic ArrayTM (Fluidigm, Amsterdam, the Netherlands) technology was used for gene expression analyses by quantitative reverse transcription polymerase chain reaction (qRT-PCR, performed by Quintiles/Expression Analysis, Durham, NC)89. Standard TaqManTM Assays (Applied Biosystems/ThermoFisher Scientific, Foster City, CA) were used to assess the expression of 93 genes selected based on their selectivity and sensitivity to important hepatic receptors known to be modulated by environmental chemicals; importance in human hepatocyte functionality; and hepatotoxicity. […]", "values": [
      {"molecule": "C=CC(=O)NCNC(=O)C=C", "outcome": "inactive"},
      {"molecule": "COc1ccc(O)c(C(C)(C)C)c1", "outcome": "inactive"},
      {"molecule": "CCOC(=O)C(O)(c1ccc(Cl)cc1)c1ccc(Cl)cc1", "outcome": "inactive"},
      {"molecule": "O=C(NC(=O)c1cc(F)c(F)cc1Cl)Nc1cc(F)ccc1N1CCC(C(=O)O)CC1", "outcome": "inactive"},
      {"molecule": "CO/C=C(/C(=O)OC)c1ccccc1COc1cccc(C(F)(F)F)n1", "outcome": "inactive"},
      {"molecule": "Oc1ccc(C(c2ccc(O)cc2)(C(F)(F)F)C(F)(F)F)cc1", "outcome": "inactive"},
      {"molecule": "Nn1cnnc1", "outcome": "inactive"},
      {"molecule": "ClC1=C(Cl)[C@]2(Cl)[C@@H]3[C@@H]4C[C@@H]([C@H]5O[C@@H]45)[C@@H]3[C@@]1(Cl)C2(Cl)Cl", "AC50": "0.0333 µM (active)"},
      {"molecule": "Cc1cc(O)ccc1Cl", "outcome": "inactive"},
      {"molecule": "O=C(O)C(F)(F)C(F)(F)C(F)(F)C(F)(F)C(F)(F)C(F)(F)C(F)(F)C(F)(F)F", "outcome": "inactive"},
      {"molecule": "C[C@]12CCC(=O)C=C1CC[C@@H]1[C@@H]2CC[C@]2(C)C(=O)CC[C@@H]12", "outcome": "inactive"},
      {"molecule": "Clc1ccc(C(Cl)(Cl)Cl)cc1", "outcome": "inactive"},
      {"molecule": "CCC(=O)O[C@H]1CC[C@H]2[C@@H]3CCC4=CC(=O)CC[C@]4(C)[C@H]3CC[C@]12C", "outcome": "inactive"},
      {"molecule": "Cc1cc(-c2ccc(N)c(C)c2)ccc1N", "outcome": "inactive"},
      {"molecule": "CCOCCOC(C)=O", "outcome": "inactive"},
      {"molecule": "CCNc1nc(NC(C)C)nc(SC)n1", "outcome": "inactive"},
      {"molecule": "C[C@]12CCC(=O)C=C1CC[C@@H]1[C@@H]2CC[C@@]2(C)[C@H]1CC[C@]2(C)O", "outcome": "inactive"},
      {"molecule": "ClC1=C(Cl)[C@]2(Cl)[C@@H]3[C@@H](Cl)[C@H]4O[C@H]4[C@@H]3C1(Cl)C2(Cl)Cl", "outcome": "inactive"},
      {"molecule": "CC(C)(O)C(=O)Nc1ccc([N+](=O)[O-])c(C(F)(F)F)c1", "outcome": "inactive"},
      {"molecule": "N#Cc1ccc(N(CC(N)=O)CC(F)(F)F)cc1C(F)(F)F", "outcome": "inactive"},
      {"molecule": "Clc1ccc(Cl)cc1", "outcome": "inactive"},
      {"molecule": "CCC(C)(CC)c1cc(NC(=O)c2c(OC)cccc2OC)on1", "outcome": "inactive"},
      {"molecule": "ClC1=C(Cl)[C@]2(Cl)[C@@H]3[C@H]4C[C@H]([C@@H]5O[C@H]45)[C@@H]3[C@@]1(Cl)C2(Cl)Cl", "outcome": "inactive"},
      {"molecule": "CCCCCCCCCc1ccc(O)cc1", "outcome": "inactive"},
      {"molecule": "CC#Cc1cc(C)nc(Nc2ccccc2)n1", "outcome": "inactive"},
      {"molecule": "Oc1ccc(Cl)cc1Cl", "outcome": "inactive"},
      {"molecule": "Cc1cccc([N+](=O)[O-])c1", "outcome": "inactive"},
      {"molecule": "Clc1ccc(C(c2ccccc2Cl)C(Cl)(Cl)Cl)cc1", "note": "(stereo not given)", "outcome": "inactive"},
      {"molecule": "CCCCCCOC(=O)c1ccccc1C(=O)OCCCCCC", "outcome": "inactive"},
      {"molecule": "CC(c1ccc(O)cc1)(c1ccc(O)cc1)c1ccc(O)cc1", "AC50": "74.3 µM (active)"},
      {"molecule": "Cc1ccccc1[N+](=O)[O-]", "outcome": "inactive"},
      {"molecule": "ClC(Cl)=C(c1ccc(Cl)cc1)c1ccc(Cl)cc1", "outcome": "inactive"},
      {"molecule": "c1ccc(-c2ccccc2)cc1", "outcome": "inactive"},
      {"molecule": "Cc1cc2c3c(c1)C(c1ccccc1)=N[C@@H](NC(=O)c1ccncc1)C(=O)N3CC2", "outcome": "inactive"},
      {"molecule": "O=C(O)C(F)(F)C(F)(F)C(F)(F)C(F)(F)C(F)(F)C(F)(F)C(F)(F)C(F)(F)C(F)(F)F", "AC50": "82.2 µM (active)"},
      {"molecule": "Oc1c(Cl)c(Cl)c(Cl)c(Cl)c1Cl", "AC50": "6.88 µM (active)"},
      {"molecule": "CN(C)c1nc(=O)n(C2CCCCC2)c(=O)n1C", "outcome": "inactive"},
      {"molecule": "CC(C)C(=O)OCC(C)(C)C(OC(=O)C(C)C)C(C)C", "note": "(stereo not given)", "outcome": "inactive"},
      {"molecule": "CCCN(CCC)N=O", "outcome": "inactive"},
      {"molecule": "O=C(NC(=O)c1c(F)cccc1F)Nc1cc(Cl)c(OC(F)(F)C(F)F)c(Cl)c1", "outcome": "inactive"}
    ]}
  ]
}
